Source: PubChem BioAssay AID782 (Emory University Molecular Libraries Screening Center, 2007)
The campaign covered roughly 220,000 compounds. About 800 (0.36%) were called active. The full list was thinned out, with actives kept by preference. Unmarked numbers belong to inactive results.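 The calls were made as follows: active = inhibition above about 30% (limit read from the data); inactive = the rest.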

Molecular target: Eukaryotic translation initiation factor 4E (Mus musculus) + Eukaryotic translation initiation factor 4 gamma 1 (Homo sapiens) (UniProt P63073+Q04637)
Assay: blockers of eIF4G binding by eIF4E – biochemical, uHTS, TR-FRET, eIF4GI fragment, primary screen (AID 782);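 also: 0% = full FRET control wells and 100% = background wells lacking eIF4GI fragment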
Settings: TR-FRET eIF4E-eIF4GI(517-606) binding, 2 h; at 21.7 µM; active compounds read high

Sequence of Eukaryotic translation initiation factor 4E (Mus musculus) + Eukaryotic translation initiation factor 4 gamma 1 (Homo sapiens) (P63073 whole entry, looked up, the tested form may be a part): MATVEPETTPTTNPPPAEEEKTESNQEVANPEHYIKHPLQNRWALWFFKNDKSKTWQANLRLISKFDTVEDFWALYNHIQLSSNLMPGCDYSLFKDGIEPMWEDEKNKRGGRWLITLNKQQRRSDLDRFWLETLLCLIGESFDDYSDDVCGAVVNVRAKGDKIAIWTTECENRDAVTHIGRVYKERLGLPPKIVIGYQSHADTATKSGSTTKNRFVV
Sequence of Eukaryotic translation initiation factor 4E (Mus musculus) + Eukaryotic translation initiation factor 4 gamma 1 (Homo sapiens) (Q04637 whole entry, looked up, the tested form may be a part): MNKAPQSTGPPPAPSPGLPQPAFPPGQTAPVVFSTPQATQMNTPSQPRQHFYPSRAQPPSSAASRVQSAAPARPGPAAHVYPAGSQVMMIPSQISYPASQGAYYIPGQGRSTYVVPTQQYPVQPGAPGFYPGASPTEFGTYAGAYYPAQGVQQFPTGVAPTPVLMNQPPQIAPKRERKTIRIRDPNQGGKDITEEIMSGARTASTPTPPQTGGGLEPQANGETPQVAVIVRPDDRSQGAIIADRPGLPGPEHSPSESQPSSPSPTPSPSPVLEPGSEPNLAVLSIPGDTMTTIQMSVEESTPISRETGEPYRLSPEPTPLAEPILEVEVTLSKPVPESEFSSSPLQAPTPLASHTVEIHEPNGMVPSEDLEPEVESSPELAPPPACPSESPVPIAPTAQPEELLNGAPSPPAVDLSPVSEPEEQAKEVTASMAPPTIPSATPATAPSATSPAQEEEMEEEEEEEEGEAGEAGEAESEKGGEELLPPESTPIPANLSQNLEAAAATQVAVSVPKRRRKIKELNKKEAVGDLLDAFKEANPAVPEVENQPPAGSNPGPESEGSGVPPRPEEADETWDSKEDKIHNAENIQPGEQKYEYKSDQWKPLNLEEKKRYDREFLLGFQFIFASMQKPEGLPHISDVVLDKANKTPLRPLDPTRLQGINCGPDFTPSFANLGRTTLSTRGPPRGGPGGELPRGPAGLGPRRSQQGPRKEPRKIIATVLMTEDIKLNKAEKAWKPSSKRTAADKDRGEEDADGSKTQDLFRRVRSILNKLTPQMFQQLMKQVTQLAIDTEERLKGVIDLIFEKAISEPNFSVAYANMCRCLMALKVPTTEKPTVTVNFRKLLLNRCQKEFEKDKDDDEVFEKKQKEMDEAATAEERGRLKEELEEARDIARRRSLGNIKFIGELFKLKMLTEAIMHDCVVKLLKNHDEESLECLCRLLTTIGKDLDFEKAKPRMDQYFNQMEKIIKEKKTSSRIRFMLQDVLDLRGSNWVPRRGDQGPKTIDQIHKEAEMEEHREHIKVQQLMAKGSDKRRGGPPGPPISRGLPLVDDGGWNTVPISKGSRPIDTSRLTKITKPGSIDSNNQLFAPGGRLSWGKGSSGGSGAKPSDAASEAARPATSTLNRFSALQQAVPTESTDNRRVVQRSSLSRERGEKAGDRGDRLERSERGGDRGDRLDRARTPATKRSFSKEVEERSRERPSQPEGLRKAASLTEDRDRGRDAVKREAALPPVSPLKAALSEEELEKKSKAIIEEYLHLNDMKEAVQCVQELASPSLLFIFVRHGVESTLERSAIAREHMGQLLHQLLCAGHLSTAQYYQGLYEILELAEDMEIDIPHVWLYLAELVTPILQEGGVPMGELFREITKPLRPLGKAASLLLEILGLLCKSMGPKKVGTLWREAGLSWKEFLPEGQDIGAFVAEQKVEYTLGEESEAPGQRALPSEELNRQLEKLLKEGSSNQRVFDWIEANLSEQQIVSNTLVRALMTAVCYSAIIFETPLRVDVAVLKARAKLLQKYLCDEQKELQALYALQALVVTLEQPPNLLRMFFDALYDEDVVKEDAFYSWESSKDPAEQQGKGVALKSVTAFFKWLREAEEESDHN

Compound	inhibition
Cc1c(-c2cccc(Cl)c2)nc2ccccc2c1C(=O)OCC(=O)N(C)C1CCS(=O)(=O)C1 (stereo not given)	2.67%
C=CCn1c(SCC(=O)NCc2ccccc2)nnc1-c1cc(Br)ccc1O	4.21%
Cc1cc(C(=O)NNC(=S)NC(C)c2ccccc2)cs1 (stereo not given)	-0.45%
COCC(C)n1c(SCc2ccc(C(=O)OC)o2)nc2ccccc2c1=O (stereo not given)	56% (active)
Cc1cc(C)nc(Nc2n[nH]c(-c3ccccc3N)n2)n1	4.42%
O=C(c1ccc(Br)o1)N(c1ccccn1)C1CCCCC1	1.85%
CC(NC(=O)C(=O)NN=C1CCC(C(C)(C)C)CC1)c1ccccc1 (stereo not given)	2.57%
CCc1cccc(C)c1NC(=S)N(CCCN1CCN(C)CC1)Cc1cccs1	-3.86%
CCCCOc1ccc(C(=O)NCC(=O)OCC(=O)N2CCN(S(=O)(=O)c3ccc(C)cc3C)CC2)cc1	11.8%
COc1ccc(C(=O)n2nc(-c3ccc(C)cc3)nc2N)cc1OC	-7.73%
CC(C)(C)NC(=O)C(=O)NN=C1CCCCCCC1	39.2% (active)
COC(=O)Nc1ncc(CN2CCCCC2)s1	1.52%
CCOc1cc(C(=O)OCC(=O)Nc2cccc(C)c2)ccc1OCC(=O)N1CCOCC1	0.63%
CC1=C/C(=N\OS(=O)(=O)c2ccccc2)C=CC1=O	17.7%
C/C(Cn1nnc2ccccc21)=N\OC(=O)c1cc(F)c(F)cc1Cl	-2.84%
COC(=O)/C=C(\Oc1ccccc1)C1(O)CCCCC1	3.79%
Cc1ccc(N(C(=O)c2ccc(CN3CCOCC3)o2)C(C(=O)NCCC(C)C)c2cccs2)c(C)c1 (stereo not given)	3.08%
CC(=O)Nc1ccc(/C=N/Nc2ccc(C(=O)c3c(C)cc4ccccn34)cc2[N+](=O)[O-])cc1	63.9% (active)
COc1ccccc1OCC(=O)O/N=C(\N)c1ccccn1	4.41%
CCCCn1c(O)c(N=NC(=O)Cn2c(C(F)(F)F)nc3ccccc32)c2ccccc21	16%
CC(NC(=S)NNS(=O)(=O)c1ccc(C(C)(C)C)cc1)c1ccccc1 (stereo not given)	96.5% (active)
N#C/C(C(=O)N1CCOCC1)=C1/SC(Cc2ccc(F)cc2)C(=O)N1c1ccccc1 (stereo not given)	2.54%
N/C(=N\S(=O)(=O)c1ccc(Cl)cc1)N1CCOCC1	-0.17%
CCOc1ccc(C2c3[nH]c4ccccc4c3CCN2Cc2cn(CC)nc2C)cc1 (stereo not given)	1.87%

Compound	inhibition
CCOC(=O)c1c(N)sc2c1CCCC2=O	-0.22%
O=C1Nc2cc(Cl)c(Cl)cc2N(O)N1c1ccccc1Cl	0.39%
Cc1ccnc(NC(=O)CCCOc2ccccc2)c1	3.5%
COc1cc(C(=S)N2CCOCC2)ccc1O	-0.65%
COc1ccc(CCNS(=O)(=O)c2cccc3cccnc23)cc1OC	4.09%
Nc1ccc2nc3c(=O)[nH]c(=S)[nH]c3nc2c1	55.7% (active)
CCOc1ccccc1/C=N/NC(=O)CNC(=O)COc1ccccc1	0.46%
O=C(CSc1nnc(-c2ccc([N+](=O)[O-])cc2)o1)Nc1ccccn1	-0.57%
CCOC(=O)N1CCC(=NNC(N)=O)CC1	2.99%
Oc1c(Cl)cc(Cl)c(Cl)c1Cc1c(O)c(Cl)cc(Cl)c1Cl	46.2% (active)
Clc1ccc(-c2nc3ccccn3c2CN2CCSCC2)cc1	3.32%
C=CCn1c(-c2ccccc2OCC)n[nH]c1=S	-7.58%
Cc1cccc2cc3c(N)c(C(=O)N4CCCc5ccccc54)sc3nc12	-0.81%
COc1ccc(C2C(C(=O)N3CCN(c4ccc(OC)cc4)CC3)c3ccccc3C(=O)N2C)cc1 (stereo not given)	-1.58%
O=c1cc(O)nc(SCc2ccccc2Cl)[nH]1	-11.7%
COC(=O)c1ccc(CSc2nc3ccccc3c(=O)n2-c2cccc(OC)c2)o1	2.4%
O=S(=O)(Cc1noc(-c2ccc(OC(F)(F)F)cc2)n1)c1ccc(F)cc1	-0.8%
FC(F)(F)Oc1ccc(-c2cn3cccnc3n2)cc1	-1.02%
Cc1cc(-c2n[nH]c(=S)n2/N=C/c2ccco2)n[nH]1	-0.15%
Cc1cccc(N(C)C(=O)c2cc3c(=O)[nH]c4ccc(C)cc4c3s2)c1	-9.17%
NC(N)=Nc1nc2ccc(Br)cc2c(=O)[nH]1	-3.42%
Cc1cc2cc(CNC(=O)c3ccc(S(=O)(=O)N4CCOCC4)cc3)ccc2[nH]1	-23.9%
Cc1ccc(N2C(=O)c3ccccc3C2(O)c2ncc[nH]2)cc1 (stereo not given)	55.4% (active)
C/C(CC(=O)Nc1ccc(C)cc1C)=N\NC(=O)C(C)C	-1.71%

Compound	inhibition
CN(c1ccccc1)S(=O)(=O)c1ccc(Cl)c(C(=O)OCC(=O)N2CCOCC2)c1	-1.49%
N#CCCCn1c(O)c(N=NC(=O)C(O)c2ccccc2)c2ccccc21 (stereo not given)	1.55%
COc1ccc(C(=O)Cn2nnc(-c3ccc(N4CCOCC4)cc3)n2)cc1OC	-9.64%
C/C(=N\NC(=S)Nc1ccc(C)cc1)c1cc2ccccc2o1	-0.73%
CC1CCN(CC(=O)c2c[nH]c3ccccc23)CC1	-20.8%
Cc1ccc(SCC(=O)Nc2ccc3c(c2)OCCO3)cc1	0.94%
CCCn1nc(NS(=O)(=O)c2ccccc2)c2cc3cc(C)ccc3nc21	0.92%
COC(=O)c1cc2n(n1)CCCNC2=O	2.7%
C/C(=N\OCC(=O)O)c1ccc(Cl)cc1	1.37%
COc1ccc(/C(N)=N/OC(=O)CCCc2ccccc2)cc1	-2.25%
O=C(NNC(=S)NC(=O)c1cn(-c2ccccc2)nc1-c1ccccc1)c1ccncc1	0.17%
CC(C)(C)c1cc(C(=O)NN)n(Cc2ccc(Cl)cc2Cl)n1	3.29%
COC(=O)[C@@H]1C[C@@]2(O)[C@H](O)[C@H](O)[C@H](O)C[C@H]2N1Cc1ccc(C)s1	-1.88%
NC(N)=NCCCc1cn(CC(=O)N2CCNCC2)nn1	0.73%
CC(C)NC(=S)NN=C1CCCCCCCCCCC1	-4.16%
O=C(/C=C\c1ccc2c(c1)OCO2)NC1(C(=O)Nc2ccc3c(c2)OCCO3)CCCCC1	3.6%
COC(=O)Cn1c(O)c(N=NC(=O)OC)c2ccccc21	94.3% (active)
COCCn1c(C)cc(C(=O)CSc2nc3ccccc3c(=O)n2C(C)COC)c1C (stereo not given)	-1.77%
O=C(N/N=C/c1ccc([N+](=O)[O-])o1)c1cccc(S(=O)(=O)N2CCOCC2)c1	0.27%
CC1(C)C(c2cccs2)=[N+]([O-])C2(CCCCC2=O)N1O (stereo not given)	-4.23%
Cc1ccc(N(C(=O)C(F)(F)F)C(C(=O)NC2CCCCC2)c2ccncc2)cc1C (stereo not given)	4.58%
Cc1c(C(=O)N/N=C/c2ccccc2)[nH]c2c([N+](=O)[O-])cccc12	94.2% (active)
COc1ccnc(Oc2ccccc2)n1	15.9%
S=C(NCCc1ccccc1)N1CCn2cccc2C1c1ccncc1 (stereo not given)	-2.42%

Compound	inhibition
O=C(N/N=C/c1ccc([N+](=O)[O-])cc1)c1c[nH]c2ccccc12	-2.85%
FC(F)(F)c1nnc2ccc(N3CCN(c4ccccc4)CC3)nn12	0.95%
Cc1cc(C(=O)N/N=C/c2ccccc2[N+](=O)[O-])c(C)o1	2.6%
CC(NCc1nc2ccccc2n1C)C12CC3CC(CC(C3)C1)C2 (stereo not given)	3.84%
O=c1[nH]nc(CSCc2ccccc2Cl)[nH]1	37.7% (active)
CNc1ccc(NC(C)=O)cc1[N+](=O)[O-]	-0.25%
CN(C(=O)COC(=O)c1cc(-c2ccco2)nc2ccccc12)C1CCS(=O)(=O)C1 (stereo not given)	42.4% (active)
CCOC(=O)c1c(NC(=O)CSc2nnc(CNc3ccc(C)cc3C)o2)sc(C)c1C	-0.54%
COC(=O)c1c(C)c(C)nc(N)c1C#N	-1.17%
O=C(C1CCCN1S(=O)(=O)c1ccc(Br)cc1)N1CCOCC1 (stereo not given)	-1.1%
CCOC(=O)CCCNC(=O)COC(=O)c1cc(Br)c(Br)s1	-0.44%
Cc1ccc(-n2ccc(=O)c(C(=O)O)n2)cc1	1.06%
Cc1ccc(NC(=O)/C(=C\c2ccccc2)NC(=O)c2ccco2)cc1	-2.75%
O=[N+]([O-])C(=c1ccc2c(c1)N1C3=C(CCCC3)CC3CCCCC31N=2)[N+](=O)[O-] (stereo not given)	34.6% (active)
COc1ccc(NC2=CC(=S)NC(C)(C)C2)cc1	0.37%
COCc1c(N)c(C)nc(Cl)c1C#N	33.5% (active)
Cc1c(Cl)cccc1NC(=S)NCc1ccc2c(c1)OCO2	3.45%
Cc1ccc(NC(=S)NC(NC(=O)Cc2cccc3ccccc23)C(Cl)(Cl)Cl)cc1 (stereo not given)	-28%
CCSc1nc(C)c(CCOc2cccc(C)c2)c(=O)[nH]1	-0.93%
O=[N+]([O-])c1cc(Cl)cc(/C=N/NC(=S)Nc2cc(S(=O)(=O)N3CCOCC3)ccc2Cl)c1O	37.9% (active)
Cc1ccc(Nc2ccc(C(N)=O)cc2[N+](=O)[O-])cc1	-0.72%
COC(=O)[C@@H]1C[C@@]2(O)[C@H](O)[C@H](O)[C@H](O)C[C@H]2N1Cc1ccc(C(C)(C)C)cc1	-5.29%
Cc1ccc(C(=O)NC(=S)Nc2ccccc2C)cc1	-1.48%
